This is an account of results in PubChem BioAssay (NCATS).

Results filed as inconclusive are left out. A call without a number means that no potency is given here. The source made the active and inactive calls. The call rests on the fitted dose curve; in most records, active means well fitted cell-killing curve with a large enough effect; inconclusive means small, poorly fitted or top-dose-only effect, or effect the other way; inactive means no such curve, though single readings can be large or run the other way.
Potency means the concentration at half of the fitted maximal effect.

The assay is described as follows: Quantitative High-Throughput drug screen in 47 multiple myeloma cell lines against the NCATS MIPE library collection: XG1_PLB cell viability assay (AID 1919866). Further: nearly all actives have a fitted effect of over 35% in size. As to conditions: CellTiter-Glo ATP, 48 h; series mostly up to 45.8 µM. The text has this: PI: Beverly A. Mock Ph.D.
Laboratory of Cancer Biology and Genetics,
Center for Cancer Research, National Cancer Institute,
National Institute of Health, Bethesda, Maryland
Drug resistance and disease progression are common in multiple myeloma (MM) patients, underscoring the need for new therapeutic combinations. […] We hypothesized that effective combinations would reduce MYC expression and enhance p16 activity. […] These preclinical data identify potentially useful drug combinations for evaluation in drug-resistant MM and reveal potential mechanisms of combined drug sensitivity.
Described herein is the primary MIPE qHTS used to cherrypick compounds. Validated compounds were then further tested for potential synergistic activiy.
[1] Peat TJ, Gaikwad SM, Dubois W, Gyabaah-Kessie N, Zhang S, Gorjifard S, Phyo Z, Andres M, Hughitt VK, Simpson RM, Miller MA, Girvin AT, Taylor A, Williams D, D'Antonio N, Zhang Y, Rajagopalan A, Flietner E, Wilson K, Zhang X, Shinn P, Klumpp-Thomas C, McKnight C, Itkin Z, Chen L, Kazandijian D, Zhang J, Michalowski AM, Simmons JK, Keats J, Thomas CJ, Mock BA. Drug combinations identified by high-throughput screening promote cell cycle transition and upregulate Smad pathways in myeloma. Cancer Lett. 2023 Aug 1;568:216284. doi: 10.1016/j.canlet.2023.216284. Epub 2023 Jun 24. PMID: 37356470; PMCID: PMC10408729.
SEQUENCE No. (e.g., 1, 2, 3, etc.); […] (e.g., Cells, Incubation, Reagent, etc.); VALUE and DESCRIPTION.
1; Cells; 5 uL; white, solid bottom 1536-well Greiner assay plate.
2; Compounds; 23 nL; Kalypsis pin tool (Wako USA) equipped with a 1536-well pin head to transfer to the assay plates.
3; Incubation; 48 hours; 37C incubation.
4; Reagent;5uL; CellTiter Glo (Promega).
5; Detector; 425V; Luminescence; Viewlux PerkinElmer.
NOTES (numbers refer to Sequence numbers above)
1. The cell-based screening methods employed in this study were like those previously published. Briefly, the corresponding myeloma cell lines were screened in 1,536-well plates with 500 cells, 5-uL per well for inhibition of cell viability (assessed by measuring ATP levels with CellTiterGlo).
2. NCATS MIPE 4.0 library of approved and investigational drugs were added using the Kalypsis pin tool. Wells treated with DMSO only for 100% viability and media only for 0% viability were used as controls.
3. The assay plates were covered and incubated for 48 hours in a 37C, 5% CO2 incubator with controlled humidity.
4. After 48 hours, CellTilter-GloTM luminescent substrate mix (Promega) reagent was added to the assay plate and plates we incubated for 5 min at room temperature.
5. Signal was measured as median relative luminescence units on a ViewLux (PerkinElmer) multiplate reader.
[1] Heske CM, Davis MI, Baumgart JT, Wilson K, Gormally MV, Chen L, Zhang X, Ceribelli M, Duveau DY, Guha R, Ferrer M, Arnaldez FI, Ji J, Tran HL, Zhang Y, Mendoza A, Helman LJ, Thomas CJ. Matrix Screen Identifies Synergistic Combination of PARP Inhibitors and Nicotinamide Phosphoribosyltransferase (NAMPT) Inhibitors in Ewing Sarcoma. Clin Cancer Res. 2017 Dec 1;23(23):7301-7311. doi: 10.1158/1078-0432.CCR-17-1121. Epub 2017 Sep 12. PMID: 28899971; PMCID: PMC6636827.
In the case of `Nc1ccc(S(=O)(=O)Nc2ccccn2)cc1`, the Potency entry is “inactive”.

As to `C#CCN[C@@H]1CCc2ccccc21`, the Potency entry was “inactive”.

As for `CCN1CCCC1CNC(=O)c1cc(S(N)(=O)=O)ccc1OC` (stereo not given), the Potency entry is “inactive”.

For the compound `C[C@@H](CN1CC(=O)NC(=O)C1)N1CC(=O)NC(=O)C1`, the Potency is 14.8 µM (active).

Take `COc1cc(NS(=O)(=O)c2ccc(N)cc2)nc(OC)n1`: the Potency entry is “inactive”.

As to `O=C(O)c1cc(=O)[nH]c(=O)[nH]1`, the Potency result was “inactive”.

Turning to `N[C@@H](Cc1ccc(O)c(O)c1)C(=O)O`, the Potency entry is “inactive”.

As for `CC1CC2C3CCC4=CC(=O)C=C[C@]4(C)[C@@]3(F)[C@@H](O)C[C@]2(C)[C@@]1(O)C(=O)CO` (stereo not given in full), the Potency entry was “inactive”.

`CC[C@H](NC(C)C)[C@H](O)c1ccc(O)c2[nH]c(=O)ccc12`: the Potency result was “inactive”.

Take `NC(=O)N1c2ccccc2CC(=O)c2ccccc21`: the Potency entry is “inactive”.

On to `Oc1c(Cl)cc(Cl)c2cccnc12`, for which the Potency is 11.8 µM (active).

Turning to `Cc1ccc(S(=O)(=O)N[C@@H](Cc2ccccc2)C(=O)CCl)cc1`, the Potency was 7.43 µM (active).

Consider `O=c1oc2c(O)c(O)cc3c(=O)oc4c(O)c(O)cc1c4c23`, for which the Potency result is “inactive”.

On to `Nc1nc(N)c2nc(CNc3ccc(C(=O)NC(CCC(=O)O)C(=O)O)cc3)cnc2n1` (stereo not given), for which the Potency was 0.0332 µM (active).

On to `COC(=O)Nc1nc2ccc(C(=O)c3ccccc3)cc2[nH]1`, for which the Potency was 0.332 µM (active).

On to `CN(CCOc1ccc(CC2SC(=O)NC2=O)cc1)c1ccccn1` (stereo not given), for which the Potency entry was “inactive”.

As for `O=C(O)c1cn(C2CC2)c2cc(N3CCNCC3)c(F)cc2c1=O`, the Potency result was “inactive”.

Regarding `COc1cc([C@@H]2c3cc4c(cc3[C@H](O)[C@H]3COC(=O)[C@H]23)OCO4)cc(OC)c1OC`, the Potency result was “inactive”.

Turning to `CN(C)c1ccc(C(=C2C=CC(=[N+](C)C)C=C2)c2ccc(N(C)C)cc2)cc1`, the Potency was 0.0235 µM (active).

`COc1ccc(C(=O)CC(=O)c2ccc(C(C)(C)C)cc2)cc1`: the Potency is 1.66 µM (active).

For `CO[C@@]12[C@H](COC(N)=O)C3=C(C(=O)C(C)=C(N)C3=O)N1C[C@@H]1N[C@@H]12`, the Potency was 20.9 µM (active).

For `CCCCS(=N)(=O)CCC(N)C(=O)O` (stereo not given), the Potency was 13.2 µM (active).

As to `CCCN[C@H]1CCc2nc(N)sc2C1`, the Potency result is “inactive”.

On to `Cc1nnc(C(=O)NC(C)(C)c2nc(C(=O)NCc3ccc(F)cc3)c(O)c(=O)n2C)o1`, for which the Potency result was “inactive”.

Turning to `COc1cc2nc(N3CCCN(C)CC3)nc(NC3CCN(Cc4ccccc4)CC3)c2cc1OC`, the Potency is 2.96 µM (active).

Take `OC(Cn1cncn1)(Cn1cncn1)c1ccc(F)cc1F`: the Potency entry is “inactive”.

Take `CC(=O)[C@H]1CC[C@H]2[C@@H]3CC=C4C[C@@H](O)CC[C@]4(C)[C@H]3CC[C@]12C`: the Potency result is “inactive”.

On to `COc1ccccc1OCC(O)COC(N)=O` (stereo not given), for which the Potency entry was “inactive”.

On to `OCc1ccc(-c2nn(Cc3ccccc3)c3ccccc23)o1`, for which the Potency result was “inactive”.

`CNNCc1ccc(C(=O)NC(C)C)cc1`: the Potency result is “inactive”.

As to `CN1CCCC(n2nc(Cc3ccc(Cl)cc3)c3ccccc3c2=O)CC1` (stereo not given), the Potency is 1.48 µM (active).

As for `COc1nc(N)nc2c1ncn2[C@@H]1O[C@H](CO)[C@@H](O)[C@@H]1O`, the Potency result was “inactive”.

For `CCCc1nc(C)c2c(=O)[nH]c(-c3cc(S(=O)(=O)N4CCN(CC)CC4)ccc3OCC)nn12`, the Potency was 5.9 µM (active).

On to `CC(N)C12CC3CC(CC(C3)C1)C2` (stereo not given), for which the Potency result is “inactive”.

As to `NNC(=O)c1ccncc1`, the Potency entry is “inactive”.

In the case of `CCN(CC)CCn1c(=O)c(Cc2ccc(OC)cc2)nc2ccccc21`, the Potency result was “inactive”.

As for `CCCCc1oc2ccc(NS(C)(=O)=O)cc2c1C(=O)c1ccc(OCCCN(CCCC)CCCC)cc1`, the Potency is 11.8 µM (active).

With `O[C@@H](CNC[C@H](O)[C@H]1CCc2cc(F)ccc2O1)[C@@H]1CCc2cc(F)ccc2O1`, the Potency is 20.9 µM (active).

`CCCc1cc(C(N)=S)ccn1`: the Potency entry is “inactive”.

Turning to `CCOC(=O)[C@H](CCc1ccccc1)N[C@H]1CS[C@H](c2cccs2)CN(CC(=O)O)C1=O`, the Potency was 0.935 µM (active).
